Experimental data taken from the supplement of paper PMC9262897, “Low-cost anti-mycobacterial drug discovery using engineered E. coli” (Nature Communications, 2022).
Structures can show the parent of a compound that is named as a salt. ± gives the standard deviation of the averaged measurements.

Legend:
Experiment in all cases: growth (OD600 after 10 h); higher = more growth (less inhibition)
[1] = test system: E. coli TESEC Alr+ wild-type control; details: compound 0.1 mM; raw OD600 reference: median of DMSO wells 0.241, cell-free background 0.041
Method: (§1)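 TESEC Mtb Alr E. coli, or the Alr+ wild-type control, in 384-well plates with Prestwick library compounds at 0.1 mM and 1% DMSO, across arabinose induction levels of 1E3 to 1E7 nM. Growth is read as OD600 after 10 h at 37 °C in triplicate biological replicates.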

E. coli TESEC Mtb Alr [2] = details: compound 0.1 mM
Method: as §1

E. coli TESEC Mtb Asd = details: compound 0.1 mM
Method: (§2)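 TESEC E. coli strains in which the native enzyme is deleted and replaced by arabinose-inducible Mtb Asd, DapB, CysH or TrpD, each grown in its selective medium. Strains were screened against the Prestwick library at 0.1 mM and 1% DMSO in 384-well format at low and high arabinose induction. Growth is read as OD600 after 10 h in triplicate.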

E. coli TESEC Mtb DapB = details: compound 0.1 mM
Method: as §2

[3] = test system: E. coli TESEC Alr+ wild-type control; details: compound 0.1 mM; raw OD600 reference: median of DMSO wells 0.49, cell-free background 0.052
Method: (§3)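 TESEC Mtb Alr E. coli (ΔaraC ΔtolC ΔentC Δalr ΔdadX, arabinose-inducible Mtb Alr) or the Alr+ wild-type control strain, grown in defined M9-fructose medium without D-alanine in 96-well plates with Prestwick library compounds at 0.1 mM and 1% DMSO. Low Alr induction is 0.1 µM arabinose and high induction is 10 mM arabinose.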

E. coli TESEC Mtb Alr [4] = details: compound 0.1 mM; remark: listed apart in the source
Method: as §3

[5] = arabinose 1000 nM, raw OD600 reference: median of DMSO wells 0.294, cell-free background 0.041
[6] = arabinose 10000 nM, raw OD600 reference: median of DMSO wells 0.264, cell-free background 0.041
[7] = arabinose 100000 nM, raw OD600 reference: median of DMSO wells 0.201, cell-free background 0.041
[8] = arabinose 1000000 nM, raw OD600 reference: median of DMSO wells 0.193, cell-free background 0.041
[9] = arabinose 10000000 nM, raw OD600 reference: median of DMSO wells 0.146, cell-free background 0.041
[10] = arabinose induction (level): High, raw OD600 reference: median of DMSO wells 0.331, cell-free background 0.041
[11] = arabinose induction (level): Low, raw OD600 reference: median of DMSO wells 0.417, cell-free background 0.041
[12] = arabinose induction (level): High, raw OD600 reference: median of DMSO wells […], cell-free background 0.041
[13] = arabinose induction (level): Low, raw OD600 reference: median of DMSO wells 0.227, cell-free background 0.041
[14] = arabinose 100 nM, raw OD600 reference: median of DMSO wells 0.413, cell-free background 0.052
[15] = arabinose 10000000 nM, raw OD600 reference: median of DMSO wells […], cell-free background 0.052

Row | Structure (SMILES) | growth [1] | growth (E. coli TESEC Mtb Alr [2]; [5]) | growth (E. coli TESEC Mtb Alr [2]; [6]) | growth (E. coli TESEC Mtb Alr [2]; [7]) | growth (E. coli TESEC Mtb Alr [2]; [8]) | growth (E. coli TESEC Mtb Alr [2]; [9]) | growth (E. coli TESEC Mtb Asd; [10]) | growth (E. coli TESEC Mtb Asd; [11]) | growth (E. coli TESEC Mtb DapB; [12]) | growth (E. coli TESEC Mtb DapB; [13]) | growth [3] | growth (E. coli TESEC Mtb Alr [4]; [14]) | growth (E. coli TESEC Mtb Alr [4]; [15])
1 | OC(CCN1CCCCC1)(c1ccccc1)C1CCCCC1 (stereo not given) [Trihexyphenidyl-D,L Hydrochloride] | 0.222 ± 0.012 | 0.316 ± 0.019 | 0.265 ± 0.012 | 0.194 ± 0.0034 | 0.147 ± 0.0092 | 0.164 ± 0.0019 | 0.299 ± 0.04 | 0.43 ± 0.071 | 0.179 ± 0.016 | 0.22 ± 0.018 | 0.452 ± 0.031 | 0.4127 ± 0.0033 | 0.324 ± 0.024
2 | O=C1Nc2ccc(Cl)cc2[C@@](C#CC2CC2)(C(F)(F)F)O1 [Efavirenz] | 0.0395 ± 0.00017 | 0.0401 ± 0.00093 | 0.0421 ± 0.0013 | 0.0412 ± 0.0003 | 0.03963 ± 0.00025 | 0.0413 ± 0.0013 | 0.0541 ± 0.0055 | 0.0488 ± 0.0019 | 0.0481 ± 0.00017 | 0.048 ± 0.00069 | 0.047 ± 0.00044 | 0.259 ± 0.075 | 0.049 ± 0.00044
3 | O=C(CCCN1CCC(O)(c2ccc(Br)cc2)CC1)c1ccc(F)cc1 [Bromperidol] | 0.215 ± 0.0079 | 0.287 ± 0.0074 | 0.265 ± 0.0061 | 0.218 ± 0.028 | 0.179 ± 0.0028 | 0.148 ± 0.0045 | 0.254 ± 0.025 | 0.344 ± 0.092 | 0.177 ± 0.014 | 0.215 ± 0.044 | 0.381 ± 0.013 | 0.417 ± 0.0095 | 0.306 ± 0.022
4 | CCCCC1C(=O)N(c2ccccc2)N(c2ccccc2)C1=O [Phenylbutazone] | 0.17293 ± 0.00015 | 0.224 ± 0.0029 | 0.234 ± 0.023 | 0.124 ± 0.0055 | 0.0869 ± 0.0014 | 0.132 ± 0.0036 | 0.145 ± 0.0034 | 0.261 ± 0.083 | 0.141 ± 0.0096 | 0.152 ± 0.006 | 0.576 ± 0.075 | 0.399 ± 0.0095 | 0.283 ± 0.034
5 | Cn1c(=O)c2c(ncn2CCO)n(C)c1=O [Etofylline] | 0.254 ± 0.003 | 0.283 ± 0.0029 | 0.276 ± 0.016 | 0.228 ± 0.011 | 0.195 ± 0.0066 | 0.145 ± 0.0023 | 0.396 ± 0.053 | 0.425 ± 0.033 | 0.192 ± 0.0028 | 0.264 ± 0.098 | 0.509 ± 0.055 | 0.414 ± 0.0083 | 0.349 ± 0.0046
6 | CC(C)(C)NC[C@H](O)COc1nsnc1N1CCOCC1 [Timolol maleate salt] | 0.2306 ± 0.00072 | 0.306 ± 0.0088 | 0.252 ± 0.0061 | 0.198 ± 0.0053 | 0.172 ± 0.0044 | 0.151 ± 0.006 | 0.451 ± 0.021 | 0.432 ± 0.019 | 0.206 ± 0.016 | 0.258 ± 0.018 | 0.51 ± 0.069 | 0.401 ± 0.015 | 0.32 ± 0.021
7 | CN(C)C/C=C(/c1ccc(Br)cc1)c1cccnc1 [Zimelidine dihydrochloride monohydrate] | 0.2066 ± 0.0016 | 0.261 ± 0.0081 | 0.255 ± 0.028 | 0.192 ± 0.028 | 0.153 ± 0.0035 | 0.134 ± 0.0035 | 0.237 ± 0.037 | 0.413 ± 0.022 | 0.168 ± 0.0086 | 0.261 ± 0.12 | 0.445 ± 0.04 | 0.397 ± 0.01 | 0.303 ± 0.028
8 | CC(=O)Oc1cccc2c1C(=O)c1c(OC(C)=O)cc(C(=O)O)cc1C2=O [Diacerein] | 0.122 ± 0.0032 | 0.136 ± 0.011 | 0.161 ± 0.0033 | 0.0638 ± 0.0022 | 0.0904 ± 0.0041 | 0.0642 ± 0.005 | 0.224 ± 0.019 | 0.348 ± 0.045 | 0.208 ± 0.019 | 0.23 ± 0.015 |  | 0.0492 ± 0.00056 | 0.0619 ± 0.0035
9 | Cc1ccc(C(=O)c2cc(O)c(O)c([N+](=O)[O-])c2)cc1 [Tolcapone] | 0.04277 ± 0.00032 | 0.0471 ± 0.0057 | 0.04323 ± 0.00038 | 0.0445 ± 0.00061 | 0.04313 ± 0.00042 | 0.0485 ± 0.00089 | 0.0527 ± 0.0018 | 0.0521 ± 0.0091 | 0.0526 | 0.0557 ± 0.0019 |  | 0.0574 ± 0.0008 | 0.0554 ± 0.00035
10 | CC(C(=O)O)c1ccc(N2Cc3ccccc3C2=O)cc1 (stereo not given) [Indoprofen] | 0.219 ± 0.011 | 0.264 ± 0.018 | 0.249 ± 0.0066 | 0.178 ± 0.0022 | 0.189 ± 0.0034 | 0.128 ± 0.0066 | 0.345 ± 0.075 | 0.353 ± 0.053 | 0.206 ± 0.016 | 0.186 ± 0.0097 |  | 0.424 ± 0.013 | 0.361 ± 0.007
11 | CCCCNc1c(C(=O)OCC)c(C)nc2c1cnn2CC [Tracazolate hydrochloride] | 0.15 ± 0.017 | 0.203 ± 0.049 | 0.13 ± 0.037 | 0.197 ± 0.051 | 0.077 ± 0.031 | 0.168 ± 0.031 | 0.165 ± 0.017 | 0.179 ± 0.014 | 0.156 ± 0.0092 | 0.194 ± 0.0047 |  | 0.366 ± 0.0077 | 0.186 ± 0.042
12 | O=C1CC2(CCCC2)CC(=O)N1CCCCN1CCN(c2ncccn2)CC1 [Buspirone hydrochloride] | 0.2005 ± 0.002 | 0.274 ± 0.0095 | 0.2798 ± 0.0023 | 0.184 ± 0.028 | 0.198 ± 0.011 | 0.134 ± 0.0058 | 0.337 ± 0.021 | 0.439 ± 0.046 | 0.1852 ± 0.0015 | 0.226 ± 0.035 |  | 0.411 ± 0.0053 | 0.346 ± 0.011
13 | C[C@@H](O)[C@H]1C(=O)N2C(C(=O)O)=C(S[C@@H]3CN[C@H](C(=O)N(C)C)C3)[C@H](C)[C@H]12 [Meropenem] | 0.0404 ± 0.00057 | 0.0418 ± 0.0014 | 0.0448 ± 0.0059 | 0.0523 ± 0.0007 | 0.0817 ± 0.0057 | 0.0962 ± 0.003 | 0.138 ± 0.0038 | 0.0552 ± 0.0001 | 0.135 ± 0.0089 | 0.169 ± 0.013 |  | 0.04557 ± 0.00025 | 0.0882 ± 0.013
14 | CC[N+](CC)(CC)CCOc1cccc(OCC[N+](CC)(CC)CC)c1OCC[N+](CC)(CC)CC [Gallamine triethiodide] | 0.245 ± 0.011 | 0.308 ± 0.014 | 0.2806 ± 0.0014 | 0.233 ± 0.017 | 0.191 ± 0.0068 | 0.1674 ± 0.00091 | 0.233 ± 0.013 | 0.368 ± 0.033 | 0.19 ± 0.011 | 0.251 ± 0.037 |  | 0.4196 ± 0.0011 | 0.372 ± 0.017
